# Assay results from PubChem BioAssay (Tox21).
# Records with an inconclusive call do not appear. The source made the active and inactive calls. Calls follow the shape of the dose curve; as a rule, active = well fitted cell-killing curve with a large enough effect in the repeat runs; inconclusive = weak or mixed curves, or effect the other way; inactive = flat fitted curve, though single readings scatter. Non-standard residues stand in square brackets, D forms with d. Residues, ends and D or L forms follow the SMILES beside them. *: point of attachment. Sta = CC(C)C[C@H](N)[C@@H](O)CC(=O)O; Isovaleryl = CC(C)CC(=O)*
# Assay: qHTS assay to identify small molecule that activate the aryl hydrocarbon receptor (AhR) signaling pathway - cell viability counter screen (AID 743086);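 also: HepG2 liver cells carrying the AhR DRE luciferase reporter; nearly all actives have a fitted effect of over 45% in size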
# Details: HepG2-AhR-luc viability, CellTiter-Fluor, 24 h; series mostly up to 70.3 µM
# Excerpt: U.S. Tox21 Program National Center for Advancing Translational Sciences [NCATS] NIH Chemical Genomics Center [NCGC] U.S. Environmental Protection Agency [EPA] National Institutes of Environmental Health Sciences [NIEHS] National Toxicology Program [NTP] U.S. Food and Drug Administration [FDA] Tox21 Assay overview: The Aryl hydrocarbon Receptor (AhR), a member of the family of basic helix-loop-helix transcription factors, is crucial to adaptive responses to environmental changes. AhR mediates cellular responses to environmental pollutants such as aromatic hydrocarbons through induction of phase I and II enzymes but also interacts with other nuclear receptor signaling pathways A cell based HepG2-AhR-luc assay (HG2L7.5c1 cell line, developed by Dr. Michael S. Denison, University of California at Davis) was used to assess the activation of AhR. HepG2 (human hepatocellular carcinoma) cells were stably transfected with an Ah receptor-responsive firefly luciferase reporter gene plasmid containing 20 dioxin responsive elements and luciferase reporter gene. Increased luciferase activity can be used to identify the compounds that induce AhR activation. The cytotoxicity of the compounds screened against the HepG2-AhR-luc cell line was tested in parallel by measuring the cell viability using CellTiter-Fluor assay in the same wells.
# Tox21 Assay Protocol Summary: 4000 cells in 5 uL/well were dispensed into white wall/solid bottom 1536-well plates using a Multidrop Combi (Thermo Fisher Scientific Inc., Waltham, MA) dispenser. After the assay plates were incubated at 37C for 5 h, 23 nL of compound or DMSO vehicle was transferred to the assay plates by a pintool station (Kalypsys, San Diego, CA). The plates were incubated at 37C for 24 hr. For cell viability measurement, 1 ul/well of CellTiter-Fluor reagent (Promega, Madison, WI) was added into the assay plates using a Flying Reagent Dispenser (FRD) (Aurora Discovery, CA),and then the assay plates were incubated at 37C for 30 min. The fluorescence intensity in the plates was measured using a ViewLux plate reader (PerkinElmer, Shelton, CT), followed by the addition of 4 uL of ONE-Glo Luciferase Assay reagent (Promega) using an FRD (Aurora Discovery). After the assay plates were incubated at room temperature for 30 min, luminescence intensity was measured using a ViewLux plate reader (Perkin Elmer).
# % is scaled to controls: 0 for no effect and ±100 for the full control effect.
SMILES,outcome,"viability change, negative = cytotoxic"
CC(C)CC(O)Cc1ccccc1 (stereo not given),inactive,–
CNCCc1ccccn1,inactive,–
O=C(O)CCCCCCCCCC(=O)O,inactive,–
Nc1ccc(C(=O)NCC(=O)O)cc1,inactive,–
Clc1cc(Cl)c(Cl)c(Cl)c1Cl,inactive,–
O=C(CCBr)N1CCN(C(=O)CCBr)CC1,inactive,–
C=CCCCCCCCCOC(C)=O,inactive,–
CCOCCOCCOC(C)=O,inactive,–
CC(C)OCCO,inactive,–
CCCCCCCCCCCCCCCC/C=C/C1CC(=O)OC1=O (stereo not given),inactive,–
O=C1Nc2ccccc2C1=O,inactive,–
CC(C)=CCC/C(C)=C\C#N,inactive,–
BrCCOc1ccccc1,inactive,–
Cc1ccc(O)c([N+](=O)[O-])c1,inactive,–
CC(=O)OC/C=C(/C)CCC=C(C)C,inactive,–
CC(C)(C)OC(=O)c1ccccc1C(=O)O,inactive,–
COC(=O)N/N=C/c1c[n+]([O-])c2ccccc2[n+]1[O-],inactive,–
C[C@H]1COc2c(C3(N)CC3)c(F)cc3c(=O)c(C(=O)O)cn1c23,inactive,–
O=CN1CCCCC1,inactive,–
CCCCCCCCCCCBr,inactive,–

SMILES,outcome,"viability change, negative = cytotoxic"
c1cc2ccc3ccc4ccc5cccc6c(c1)c2c3c4c56,–,13.2% [at 3.79 µM] (inactive)
C=CC(C)(CCC=C(C)C)OC(=O)C(C)C (stereo not given),inactive,–
NNC(=O)OCc1ccccc1,inactive,–
CCCCCC(=O)CC,inactive,–
COC(=O)c1ccccc1Cl,inactive,–
Cc1ccc(Br)cc1,inactive,–
CC(C)c1cc(C(C)C)cc(C(C)C)c1,inactive,–
Cc1ccccc1OCC(=O)O,inactive,–
CC(=O)c1ccc2ccc3ccccc3c2c1,inactive,–
CC(C)OC(=O)C(C(=O)OC(C)C)=C1SC=CS1,inactive,–
O=C1CC2(CCCC2)CC(=O)N1CCNCC1COc2ccccc2O1 (stereo not given),inactive,–
CCNC(=O)C(C)OC(=O)Nc1ccccc1 (stereo not given),inactive,–
CC1=C(O)C(=O)CO1,inactive,–
COC(C)(C)CC(C)=O,inactive,–
CCCCN(CCCC)CCCCCCN(CCCC)CCCC,inactive,–
O=C(O)CCC(=O)Nc1ccc(S(=O)(=O)Nc2nccs2)cc1,inactive,–
COc1cc(OC)cc(OC)c1,inactive,–
O=C1c2ccccc2C(=O)N1CO,inactive,–
CC(C)CC(=O)N[C@H](C(=O)N[C@H](C(=O)N[C@@H](CC(C)C)[C@@H](O)CC(=O)N[C@@H](C)C(=O)N[C@@H](CC(C)C)[C@@H](O)CC(=O)O)C(C)C)C(C)C (Isovaleryl-VV[Sta]A[Sta]-OH),inactive,–
CC(C)(C)OC=O,inactive,–
